In the library only some 11% were active in any assay of this set; here they are far more common.
JMJD2A Tudor inh: JMJD2A Tudor domain (human) inhibition. AlphaScreen JMJD2A-Tudor / H3K4me3 peptide binding. Potency, µM (titrated, usually from 114 µM), most hits filed as inhibitors. 390,000 compounds, 4.4% hits. AID 504339; also: nearly all actives have a fitted effect of over 50% in size
HP1b chromo inh: blocks HP1-beta chromodomain binding to methylated histone tails | P83916 | AlphaScreen HP1-beta / biotin-H3K9me3 peptide binding | Potency, µM (highest dose often 114 µM), usual class: inhibitors | 390,000 compounds, 0.56% hits | AID 540317; also: nearly all actives have a fitted effect of over 70% in size
Target sequence (P83916 whole entry, looked up): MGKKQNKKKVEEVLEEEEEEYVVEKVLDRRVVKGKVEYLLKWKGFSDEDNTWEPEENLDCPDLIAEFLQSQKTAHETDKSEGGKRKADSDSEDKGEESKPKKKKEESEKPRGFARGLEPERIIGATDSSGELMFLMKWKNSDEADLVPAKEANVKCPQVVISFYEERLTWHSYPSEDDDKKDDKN
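AlphaScreen: HP1-beta (50 nM) preformed 30 min with biotin-H3(1-18)K9me3 peptide (50 nM) in PBS pH 7.4, 0.01% Tween-20. Compound added for 30 min at RT, then streptavidin donor/nickel chelate acceptor beads (10 ug/mL) for 30 min.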
L3MBTL1 block: blocks human L3MBTL1; Q9Y468; AlphaScreen L3MBTL1–H3K9me1 peptide binding; Potency, µM (series often up to 57.1 µM), actives largely listed as inhibitors; 230,000 compounds, 0.66% hits; AID 485360; also: nearly all actives have a fitted effect of over 60% in size
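First, the protein-peptide complex forms for 30 min at room temperature (L3MBTL1 50 nM, biotinylated H3K9me1 peptide 75 nM). Next, compounds are pin-transferred and incubated 30 min. Finally, AlphaScreen beads are added and read after 30 min.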
G9a block: inhibitors of human histone lysine methyltransferase G9a | AID 504332 | G9a H3K9 monomethylation, AlphaScreen, 2 h | 350,000 compounds, 8.8% hits | Q96KQ7 | Potency, µM (highest dose often 102 µM), usual class: inhibitors; also: nearly all actives have a fitted effect of over 75% in size
Target sequence (Q96KQ7 913-1193 limits assumed): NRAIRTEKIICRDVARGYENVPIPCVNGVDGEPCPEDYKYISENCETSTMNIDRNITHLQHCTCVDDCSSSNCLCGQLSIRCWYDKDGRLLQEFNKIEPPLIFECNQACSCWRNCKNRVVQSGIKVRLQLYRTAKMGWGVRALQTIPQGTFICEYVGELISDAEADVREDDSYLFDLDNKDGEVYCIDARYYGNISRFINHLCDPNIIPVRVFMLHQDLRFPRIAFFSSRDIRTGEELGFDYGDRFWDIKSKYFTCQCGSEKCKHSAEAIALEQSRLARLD
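AlphaScreen read-out: biotin-H3K9 peptide (500 nM) methylation by 20 nM enzyme with 20 uM SAM, 2 h at room temperature after 15 min compound preincubation; anti-monomethyl H3K9 antibody plus donor/acceptor beads, 10 min dark.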
BAZ2B inh: inhibitors of human BAZ2B bromodomain | AlphaScreen BAZ2B-H3K14Ac peptide displacement | Q9UIF8 | Potency, µM (doses to about 114 µM), hits mostly inhibitors | AID 504333 | 360,000 compounds, 4.4% hits; also: nearly all actives have a fitted effect of over 60% in size
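BAZ2B 50 nM plus b-H3(5-23)K14Ac 50 nM, PBS pH 7.4/0.01% Tween-20, 30 min RT; compound added (max 110 uM), 30 min RT; streptavidin donor/Ni-chelate acceptor beads 10 ug/mL final, 20 min dark; AlphaScreen read.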
Of the large screens only hits and unclear results are named; the others gave an inactive call. Calls follow the shape of the dose curve; as a rule, active = well fitted inhibition curve with a large enough effect; inconclusive = small, poorly fitted or top-dose-only effect; inactive = no such curve, though single readings can be large or run the other way.

CCOC(=O)c1cc(-c2ccccc2)nn1CCC#N	none
CCOC(=O)c1cnc(-n2[nH]c(C)c(Cc3ccccc3)c2=O)[nH]c1=O	JMJD2A Tudor inh 7.9µM, L3MBTL1 block 2.8µM, BAZ2B inh 2µM
CCC1CCCCN1CC(O)COCc1cccc(OC)c1 (centres undefined)	none (no result: L3MBTL1 block)
O=c1cnc2cncnc2n1Cc1ccccc1Cl	none (no result: JMJD2A Tudor inh, HP1b chromo inh, L3MBTL1 block, BAZ2B inh)
Nc1ccc2nc(-c3ccc(Cl)cc3)[nH]c2c1	JMJD2A Tudor inh inconclusive, G9a block inconclusive (no result: L3MBTL1 block)
O=C(COc1ccc(/C=C\[N+](=O)[O-])cc1)N1CCOCC1	G9a block 10µM
CCOc1ccc(C(=S)NC2CCCCC2)cc1OCC	JMJD2A Tudor inh 79µM, HP1b chromo inh inconclusive, G9a block 7.9µM, BAZ2B inh inconclusive (no result: L3MBTL1 block)
Cc1c(Cl)cccc1NC(=O)c1ccc(NC(=O)N2CCSc3ncccc32)cc1	G9a block inconclusive (no result: L3MBTL1 block)
CC(=O)Nc1ccc(S(=O)(=O)NNC(=S)NCC2CCCO2)cc1 (centres undefined)	JMJD2A Tudor inh inconclusive, G9a block 31.6µM (no result: L3MBTL1 block)
CCn1c(SCC(=O)c2ccc(Cl)cc2)nnc1-c1ccoc1C	JMJD2A Tudor inh 50µM
COc1ccc(NC(C)=[N+](C)CCNS(=O)(=O)c2ccc(Cl)cc2)cc1Cl	none (no result: L3MBTL1 block, G9a block)
CCc1ccc(C(c2c(C)nn(-c3ccccc3)c2N)c2c(C)nn(-c3ccccc3)c2N)cc1	JMJD2A Tudor inh 56µM, G9a block inconclusive, BAZ2B inh inconclusive
CN1C(=O)/C(=C/c2ccc(C(=O)Nc3ccc(O)cc3C(=O)O)cc2)SC1=S	JMJD2A Tudor inh 45µM, HP1b chromo inh 45µM, BAZ2B inh 22µM (no result: L3MBTL1 block)
O=C1CCc2cc(S(=O)(=O)Nc3cccnc3)ccc2N1	none (no result: HP1b chromo inh, L3MBTL1 block, G9a block, BAZ2B inh)
COCCN=C1Sc2nc3c(C)cccc3cc2CN1Cc1ccco1	JMJD2A Tudor inh inconclusive
CN1C(=O)C(=O)/C(=C(/O)c2ccccc2)C1c1ccc([N+](=O)[O-])cc1 (centres undefined)	none (no result: G9a block)
COc1ccc(N2CCN(CCC3Oc4cc([N+](=O)[O-])ccc4NC3=O)CC2)cc1 (centres undefined)	JMJD2A Tudor inh inconclusive, HP1b chromo inh inconclusive, G9a block 18µM, BAZ2B inh 28µM
Cc1ccc(-c2csc(=S)[nH]2)cc1	G9a block 13µM, BAZ2B inh inconclusive (no result: L3MBTL1 block)
CCOC(=O)C1(CCOc2ccccc2)CCN(Cc2ccc(O)cc2)CC1	none (no result: G9a block)
COc1ccc(CNC(=O)c2ccc3c(c2)N(Cc2cc(C)ccc2C)C(=O)CS3)cc1	none (no result: L3MBTL1 block)
Cc1nc(-c2ccc(NC(=O)/C=C\C(=O)O)cc2)cs1	JMJD2A Tudor inh inconclusive, G9a block 35µM
O=C(OC(C(=O)NCc1cccs1)c1ccccn1)c1cccs1 (centres undefined)	G9a block inconclusive, BAZ2B inh 56µM (no result: L3MBTL1 block)
CCCCN(CC)CCCNC(=O)Cn1nc(CC)n2c(cc3sccc32)c1=O	none (no result: L3MBTL1 block)
Cc1ccc(-n2cc(CN(C)Cc3ncc[nH]3)c(-c3cccc(C)c3)n2)cc1	JMJD2A Tudor inh 32µM, L3MBTL1 block inconclusive, G9a block inconclusive, BAZ2B inh 50µM
NC(=O)C1CCCN(CC(O)COCc2ccc(Cl)cc2)C1 (centres undefined)	JMJD2A Tudor inh 18µM, BAZ2B inh 50µM (no result: L3MBTL1 block)
COCCN(CC(=O)Nc1ccccc1C(F)(F)F)C(=O)c1ccc(-n2cccn2)cc1	none
CCOC(=O)c1c(CSc2cccs2)n(C)c2cc(Br)c(O)c(CN(C)C)c12	JMJD2A Tudor inh 63µM, HP1b chromo inh inconclusive, BAZ2B inh 40µM (no result: G9a block)
Cc1ccc(CNC(=O)Cc2c(C)c3c(cc(C)c4c(C)coc43)oc2=O)cc1	G9a block inconclusive (no result: L3MBTL1 block)
O=C(O)COc1ccc(/C=N/NC(=O)c2ccc(-c3csc(Nc4ccc(Cl)cc4)n3)cc2)cc1	JMJD2A Tudor inh 8.9µM, HP1b chromo inh 20µM, BAZ2B inh 4µM (no result: L3MBTL1 block)
Cc1ccc(OCC(=O)N2N=C(c3ccncc3)CC2(O)C(F)(F)F)cc1C (centres undefined)	none
COc1ccc(C)cc1NC(=O)C(c1ccccc1)N1CCN(CC(=O)N2CCCC2)CC1 (centres undefined)	G9a block inconclusive
COc1ccc(S(=O)(=O)N2CCOCC2)cc1NC(=O)c1cc2ccccc2o1	G9a block 45µM
CCc1cccc(C)c1NC(=O)c1cccc(C(=O)Nc2c(C)cccc2CC)c1	none (no result: L3MBTL1 block)
Cc1cccc(C)c1N1CCN(C(=O)Cn2cncn2)CC1	JMJD2A Tudor inh inconclusive, G9a block 17.8µM
Cc1nc([N+](=O)[O-])c(C(=O)OCc2cccc(Br)c2)n1C	G9a block 50µM (no result: L3MBTL1 block)
COc1cc(/C=N\NC(=O)CNC(=O)C2COc3ccccc3O2)ccc1O (centres undefined)	none
COc1ccc(C2c3sc(=O)[nH]c3SC3C4CCC(C4)C23)cc1 (centres undefined)	G9a block inconclusive, BAZ2B inh inconclusive
CCC(Cc1ccccc1)NC(=O)Cn1ncc2c3ccccc3n(Cc3ccccc3)c2c1=O (centres undefined)	none (no result: L3MBTL1 block)
O=C(C#Cc1ccccc1)c1cccc([N+](=O)[O-])c1	G9a block 3.55µM, BAZ2B inh inconclusive (no result: L3MBTL1 block)
O=C(Nc1ccc(-c2ccc([N+](=O)[O-])cc2)cc1)c1ccccc1F	G9a block 50µM
Cc1nc2cnc(N3CCOCC3)nc2n(C[C@H]2CCCO2)c1=O	none (no result: JMJD2A Tudor inh, HP1b chromo inh, L3MBTL1 block, BAZ2B inh)
CNC(=O)c1ccc(S(=O)(=O)c2ccc(Cl)cc2)c(NC(C)=O)c1	none (no result: L3MBTL1 block)
COc1ccc(S(=O)(=O)c2c(C(=O)c3ccc(C)c(C)c3)cnc3ccc(C)cc23)cc1	JMJD2A Tudor inh inconclusive (no result: L3MBTL1 block)
COc1cc([N+](=O)[O-])ccc1NC(=S)Nc1cccc(C(=O)O)c1	G9a block 10µM
Cc1ccc(C2=NN(S(=O)(=O)c3ccccc3)C(c3ccco3)C2)cc1 (centres undefined)	none
Cn1c(SCC(=O)NC2CCCC2)nnc1-c1ccncc1	none (no result: G9a block)
O=C(/C=C/c1ccco1)Nc1cccc(S(=O)(=O)N2CCOCC2)c1	L3MBTL1 block inconclusive
Cc1c(Cl)cccc1-n1ncc(C(=O)N2CCC(C)CC2)c1C1CCN(C(=O)OC(C)(C)C)CC1	none (no result: L3MBTL1 block)
c1ccc(CC2CCN(C3=Nc4cccc5cccc3c45)CC2)cc1	JMJD2A Tudor inh 22µM, HP1b chromo inh inconclusive, G9a block inconclusive, BAZ2B inh 50µM
CC1(C(=O)NC(=S)N(CCC#N)c2ccccc2)CC1(Cl)Cl (centres undefined)	JMJD2A Tudor inh inconclusive, G9a block 28.2µM (no result: L3MBTL1 block)
CS(=O)(=O)N1CCN(Cc2ccccc2C(F)(F)F)CC1	none
O=C1CCN=C(Nc2ccc(F)cc2)N1Cc1ccccc1	G9a block 39.8µM, BAZ2B inh inconclusive (no result: L3MBTL1 block)
COc1cccc(Nc2ncc3nc(-c4cc(F)cc(F)c4)c(=O)n(C4CC4)c3n2)c1	none (no result: JMJD2A Tudor inh, HP1b chromo inh, L3MBTL1 block, BAZ2B inh)
Cc1cccc2sc(N(CCCN3CCOCC3)C(=O)CS(=O)(=O)c3ccc(F)cc3)nc12	G9a block 56µM
Cc1ccc(/C=C/C(=O)Nc2cccc(S(=O)(=O)N3CCOCC3)c2)o1	HP1b chromo inh 50µM, G9a block 8.9µM
CC1CC=CC2C1C(=O)N(Cc1ccccc1)C2c1ccc(-c2cc3ccccc3s2)cc1F (centres undefined)	none (no result: L3MBTL1 block, G9a block, BAZ2B inh)
N#CC(=C(\N)Sc1ccccc1N)/C(C#N)=C(/N)Sc1ccccc1N	G9a block 32µM (no result: JMJD2A Tudor inh, HP1b chromo inh, L3MBTL1 block, BAZ2B inh)
